# SW480 rereplic – A quantitative high throughput screen for small molecules that induce DNA re-replication in SW480 colon adenocarcinoma cells. SW480 DNA re-replication, Hoechst DNA content imaging, 48 h. Potency, µM (doses to about 46.1 µM), for the others: top-dose re-replication activation, hits mostly activators. hit rate 1.8% among 340,000; note: % of control where 0% means no effect; nearly all actives have a fitted effect of over 55% in size
#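 Cells (250 per well) received 23 nL compound or DMSO by pin tool and were kept 48 hr at 37 C, 5% CO2. Nuclei were then stained with Hoechst for 40 min and scanned for DNA content.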
# KB-V1 MDR tox – qHTS assay for MDR1-selective chemotherapeutics: Primary screen using the drug-selected MDR subline cells KB-V1; KB-V1 MDR cells viability, CellTiter-Glo, 72 h; Potency, µM (doses to about 46.1 µM), most hits filed as cytotoxic; hit rate 3.4% among 400,000; note: % is set by controls: 0 for no effect and ±100 for the full control effect; nearly all actives have a fitted effect of over 60% in size
#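 In this primary screen, KB-V1 cells overexpressing P-gp are incubated with library compounds (lowest to highest concentration) for 72 h at 37 degrees C before a luminescent ATP viability read.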
# ELG1 DNA repair – qHTS screen for small molecules that inhibit ELG1-dependent DNA repair in human embryonic kidney (HEK293T) cells expressing luciferase-tagged ELG1 | Potency, µM (series often up to 46.1 µM), for the others: at the top dose activity change, negative = inhibition, most hits filed as inhibitors | AID 504467, 2011 | HEK293T ELG1-luciferase reporter, luminescence, 16 h; DNA damage induced by 5-fluorouridine | hit rate 2.3% among 330,000; note: % is set by controls: 0 for no effect and ±100 for the full control effect; nearly all actives have a fitted effect of over 55% in size
#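 5-Fluorouridine DNA damage + compound/DMSO, 2,000 cells/well, 16 h, 37 °C/5% CO2. ONE-Glo, 30 min RT, luminescence. Readout = decrease in reporter signal.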
# KB-3-1 tox – qHTS assay for MDR1-selective chemotherapeutics: Primary screen using the parental adenocarcinoma cell KB-3-1. KB-3-1 viability, CellTiter-Glo ATP luminescence, 72 h. hit rate 1.4% among 400,000. Potency, µM (top dose mostly 46.1 µM), actives largely listed as cytotoxic; note: % is set by controls: 0 for no effect and ±100 for the full control effect; nearly all actives have a fitted effect of over 60% in size
#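 KB-3-1 cells, DMEM (no phenol red) + 10% FBS; compound by pin transfer, 72 h, 37 °C. Readout: CellTiter-Glo luminescence after 10 min. Data normalized, curve-fitted.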
# MCF10A rerep – A quantitative high throughput screen for small molecules that induce DNA re-replication in MCF 10a normal breast cells; MCF 10A DNA re-replication, Hoechst nuclear intensity, 48 h; Potency, µM (series often up to 46.1 µM), for the others: top-dose activity, positive = re-replication, hits mostly activators; hit rate 2.9% among 350,000; AID 624296, 2012; note: % of control where 0% means no effect; nearly all actives have a fitted effect of over 50% in size
# * = called active by the depositor; i = inactive; ? = inconclusive; . = no result given; ! = not confirmed by another sample; [ ] = dose if it differs, or a comment. Hits are enriched below; roughly 8.2% of the tested compounds scored in any of these assays. Calls come from the whole dose curve; as a rule, active = well fitted curve in the direction sought with a large enough effect; inconclusive = small, poorly fitted or top-dose-only effect, or another doubt; inactive = no such curve, though single readings can be large; an effect the other way counts as inactive or inconclusive. Potency is the fitted concentration of half-maximal effect.
SMILES,SW480 rereplic,KB-V1 MDR tox,ELG1 DNA repair,KB-3-1 tox,MCF10A rerep
C[n+]1c(-c2ccccc2)c2cc(N)ccc2c2ccc(N)cc21,-97%,i,?,2.9µM*,-26%
C[C@]12CC[C@H]3C(CCC4(O)CC(O)CC[C@]34C=O)C1=CC[C@H]2c1ccc(=O)oc1 (some centres undefined),?,i,?,23µM*,20%
CCOC(=O)[C@]12Cc3cc4ccccc4cc3[C@H]1N(Cc1ccccc1)C(=O)c1ccccc12,.,?,.,5.2µM*,.
O=c1c2ccccc2nc(/C=C/c2ccc([N+](=O)[O-])o2)n1-c1ccc(O)cc1,4.6µM*,?,?,?,?
Cc1ccc(-c2cc(-c3ccccc3)cc(-c3ccccc3)[n+]2-c2ccccc2)cc1,13%[9.22 µM],i,?,?,23µM*
COC(=O)C1=C(c2cccc(OCc3ccccc3)c2)C[C@@H]2CC[C@H]1N2C(=O)NCc1ccc(F)cc1,11%,?,-26%,i,5%
COc1cc2c3c(c1OC)-c1cc(O)ccc1CC3NCC2 (centres undefined),0%,i,-7%,i,1%
CCOC(=O)[C@]12Cc3c(cc(OC)c(OC)c3OC)[C@H]1N(C)C(=O)c1ccccc12,.,i,.,?,.
COC(=O)C1=C(c2cc3ccccc3s2)C[C@@H]2CC[C@H]1N2C(=O)NCc1ccc(C(F)(F)F)cc1,-7%,18µM*,.,?,?
COc1ccc2c(c1)CCCC2=O,4%,i,.,i,-41%
CC(=O)O[C@@]12CO[C@@H]1C[C@H](O)[C@@]1(C)C(=O)[C@H](O)C3=C(C)[C@@H](OC(=O)[C@H](O)[C@@H](NC(=O)c4ccccc4)c4ccccc4)C[C@@](O)([C@@H](OC(=O)c4ccccc4)C12)C3(C)C (some centres undefined),2.6µM*,8.2µM*,?,0.0073µM*,?
Oc1ccc2c3c1OC1c4[nH]c5ccccc5c4C[C@@]4(O)C(C2)N(CC2CC2)CC[C@]314 (some centres undefined),-17%,i,13%,i,?
O=C1NC(=O)N(c2ccccc2)C(=O)/C1=C\C=C\c1ccccc1,3.3µM*,?,?,?,23µM*
O=C1CC(=O)N(c2ccccc2)C(=O)N1c1ccccc1,0%,i,18%,0.29µM*,3%
O=C1CCCc2c1nc(-c1ccccc1)n2O,0%,i,9%,i,2%
CC12CCC3C(CCC4(O)CC(O)CCC34C=NO)C1(O)CCC2C1=COC(=O)C1 (centres undefined),1.6µM*,?,.,0.37µM*,?
CCCCN1C(=O)/C(=C/C=C/c2ccco2)C(=O)NC1=S,-6%,i,1%,i,-8%
COc1cccc(NP(=O)(Oc2ccccc2)Oc2ccccc2)c1,16µM*,i,?,5.8µM*,3.3µM*
Cn1nc(-c2ccc(OCC(=O)N3CCN(Cc4ccccc4)CC3)cc2)c2ccccc2c1=O,9%,0.65µM*!,?,5.8µM*!,16%
CC12Cc3cnoc3C=C1CCC1C2CCC2(C)C1CCC2(C)O (centres undefined),1%,?,.,6.5µM*,?
C=C1C(=O)[C@@]23C[C@H]4[C@@H]5[C@@]6(C)CCC[C@@]57[C@@H]2[C@@H](O)[C@@H]1C[C@H]3[C@H]7N4C6,?,i,.,?,15µM*
Cc1ccc(NC(=O)N(Cc2ccc3c(c2)OCO3)C2CCN(Cc3ccccc3)CC2)cc1Cl,.,i,.,?,.
COc1ccc(/C=C2\SC(=O)N(CCn3cnnn3)C2=O)cc1,?,i,?,i,-14%
Cc1cscn1,-1%,i,?,i,-5%
CCCCCCn1c(=O)c(C(=O)Nc2cnccn2)c(O)c2ccccc21,-5%,1.3µM*,?,2.1µM*,?
C=CCN1C[C@H](C)N([C@H](c2ccc(C(=O)N(CC)CC)cc2)c2cccc(OC)c2)C[C@H]1C,3%,.,.,.,4%
Cn1cc[n+](C)c1P(=S)(c1ccccc1)c1ccccc1,2%,i,-14%,i,-7%
Cc1[nH]n(-c2ccccc2)c(=O)c1C(C[N+](=O)[O-])c1ccccc1Cl (centres undefined),7%,i,-1%,i,?
CC(C)C(NC(=O)C(C(C)C)N(C)C)C(=O)N(C)C(C(=O)N1CCCC1C(=O)N1CCCC1C(=O)NCc1ccccc1)C(C)C (centres undefined),?,21µM*,.,?,?

# Screening data: PubChem BioAssay, National Center for Advancing Translational Sciences (NCATS)
